# Compound activity (PubChem)
# Giardia kill = Small Molecules that selectively kill Giardia lamblia: qHTS; AID 540267, 2011; Giardia lamblia trophozoite viability; activity change, % at 7.66 µM, hits read low; 340,000 compounds, 0.15% hits; in the data active = activity change below about -80%; inconclusive = between about -30% and that limit;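 also: parasites exposed to compound for two days anaerobically before the ATP read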
#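 Viability, read as ATP luminescence: trophozoites at 100 cells/well, compound added, 48 hrs anaerobic at 37 deg C, then 15-30 min room-temperature development before reading.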
# DT40 TDP1 no CPT = qHTS for Inhibitors of human tyrosyl-DNA phosphodiesterase 1 (TDP1): qHTS in cells in absence of CPT; Potency, µM (highest dose often 46.2 µM), for inactives: at the highest dose activity change, negative = growth inhibition, hits mostly inhibitors; 420,000 compounds, 15% hits; DT40 Tdp1-/- hTDP1 cells, no CPT, ATP luminescence, 48 h; also: potency is read from the fitted curve at half-maximal effect; nearly all actives have a fitted effect of over 55% in size
#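 Luminescent ATP content (CellTiter-Glo) served as the growth readout. Knockout chicken DT40 cells expressing human TDP1 were exposed to compounds without camptothecin for a minimum 48 hr at 37 °C.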
# DT40 TDP1 CPT = qHTS for Inhibitors of human tyrosyl-DNA phosphodiesterase 1 (TDP1): qHTS in cells in presence of CPT | chicken DT40 Tdp1-/-;hTDP1 cells + 20 nM CPT, ATP luminescence, 48 h | Potency, µM (doses to about 46.2 µM), for inactives: at the top dose activity change, negative = growth inhibition, hits mostly inhibitors | 420,000 compounds, 12% hits; also: potency is read from the fitted curve at half-maximal effect; nearly all actives have a fitted effect of over 55% in size
#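 Chicken DT40 Tdp1-/- cells complemented with human TDP1, 400 cells/well, exposed to compounds plus 20 nM camptothecin for at least 48 h at 37 C; viability read as ATP content by CellTiter-Glo luminescence.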
# ELG1 repair inh = qHTS screen for small molecules that inhibit ELG1-dependent DNA repair in human embryonic kidney (HEK293T) cells expressing luciferase-tagged ELG1. HEK293T ELG1-luciferase reporter, luminescence, 16 h; DNA damage induced by 5-fluorouridine. Potency, µM (top dose mostly 46.1 µM), without a hit: at the highest dose activity change, negative = inhibition, hits mostly inhibitors. 330,000 compounds, 2.3% hits. AID 504467, 2011; also: potency is read from the fitted curve at half-maximal effect; nearly all actives have a fitted effect of over 55% in size
#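 DMSO vehicle served as the neutral condition. Each well held 2,000 cells given 5-fluorouridine plus compound; after 16 hr at 37 °C/5% CO2, ONE-Glo was added and luciferase measured 30 min later.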
# TDP1 inh = qHTS Assay for Inhibitors of Tyrosyl-DNA Phosphodiesterase (TDP1); 350,000 compounds, 0.28% hits; Tyrosyl-DNA phosphodiesterase 1 (Homo sapiens), Q9NUW8; Potency, µM (doses to about 130 µM), for the others: at the highest dose activity change, negative = inhibition, actives largely listed as inhibitors; recombinant TDP1, AlphaScreen DNA substrate cleavage; also: potency is read from the fitted curve at half-maximal effect; nearly all actives have a fitted effect of over 40% in size
# Target sequence (Q9NUW8 whole entry, looked up): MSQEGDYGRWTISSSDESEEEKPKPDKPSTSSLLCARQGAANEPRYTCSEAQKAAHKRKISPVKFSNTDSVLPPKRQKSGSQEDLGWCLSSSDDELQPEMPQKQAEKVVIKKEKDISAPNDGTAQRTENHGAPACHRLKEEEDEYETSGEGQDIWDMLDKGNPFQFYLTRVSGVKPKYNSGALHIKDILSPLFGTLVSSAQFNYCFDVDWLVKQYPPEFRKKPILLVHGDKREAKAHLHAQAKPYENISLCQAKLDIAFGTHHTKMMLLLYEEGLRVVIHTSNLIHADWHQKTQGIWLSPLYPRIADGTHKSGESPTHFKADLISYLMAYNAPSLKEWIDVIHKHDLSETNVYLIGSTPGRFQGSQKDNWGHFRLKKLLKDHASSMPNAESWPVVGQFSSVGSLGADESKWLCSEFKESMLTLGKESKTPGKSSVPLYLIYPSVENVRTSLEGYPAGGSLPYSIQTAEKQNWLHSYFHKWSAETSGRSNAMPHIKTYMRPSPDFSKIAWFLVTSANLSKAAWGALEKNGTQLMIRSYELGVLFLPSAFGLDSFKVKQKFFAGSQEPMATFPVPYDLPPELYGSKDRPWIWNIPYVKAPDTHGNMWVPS
#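 Recombinant E. coli-expressed Tdp1 (1 nM) preincubated with compound 15 min at RT, then 5'-biotin/3'-phosphotyrosine-FITC DNA substrate (15 nM) added for 5 min. AlphaScreen beads (10 ug/ml) added, 10 min RT; tyrosine-FITC cleavage read as signal loss.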
# IL-1B inflam inh = qHTS for Inhibitors of Inflammasome Signaling: IL-1-beta AlphaLISA Primary Screen | THP-1 LPS/ATP IL-1B secretion, AlphaLISA, 16 h; hits give low values | 360,000 compounds, 4.7% hits | activity change, % at 57.5 µM; in the data active = activity change below about -50%; inconclusive = mostly about -30% to -49%
#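 Secreted IL-1B measured by AlphaLISA bead assay after 16 h compound exposure of THP-1 cells; compounds (final up to 57.5 uM) added 1 h before LPS (250 ng/mL) and ATP (1.25 mM) stimulation; lower signal means less secretion.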
# * = called active by the depositor; ? = inconclusive; nt = no result given; [ ] = dose if it differs, or a comment. In the library only some 19% were active in any assay of this set; here they are far more common. Unless noted, calls follow the shape of the dose curve; as a rule, active = well fitted curve in the direction sought with a large enough effect; inconclusive = small, poorly fitted or top-dose-only effect, or another doubt; inactive = no such curve, though single readings can be large; an effect the other way counts as inactive or inconclusive. % is scaled to controls: 0 for no effect and ±100 for the full control effect.
SMILES,Giardia kill,DT40 TDP1 no CPT,DT40 TDP1 CPT,ELG1 repair inh,TDP1 inh,IL-1B inflam inh
Cc1ccc(C)c(N2CCN(C(=O)c3ccc4c(c3)N(Cc3ccc(F)cc3)C(=O)c3ccccc3S4=O)CC2)c1 (stereo not drawn),nt,10µM*,18µM*,nt,9%,nt
Cc1ccc(CNc2nc3c(c(=O)n(C)c(=O)n3C)n2Cc2ccc(Cl)cc2)cc1,nt,?,1%,nt,nt,nt
Clc1ccc(-c2nnn3c2nc(NC2CCCCC2)c2ccccc23)cc1,nt,-23%,5%,nt,-1%,nt
Cc1ccc(CN2CCCn3nc(C(=O)NCc4cc(C)ccc4C)cc3C2=O)cc1,nt,16µM*,15µM*,nt,-4%,nt
Cn1cc(C[C@H](C(=O)O)N2C(=O)c3ccc(C(=O)O)cc3C2=O)c2ccccc21,nt,nt,nt,nt,5%,nt
COC(=O)c1ccc(OCC(O)CN2CCN(C(=O)c3ccco3)CC2)cc1 (stereo not drawn),?,-4%,5%,?,nt,-1
CC1Cc2cc(-c3csc(NC(=O)Cc4cccs4)n3)ccc2N1S(C)(=O)=O (stereo not drawn),-13,23µM*,?,4.6µM*,7%,-22
CCNc1nc(NCC)n2c(SC(C(=O)Nc3cc(C)ccc3C)c3ccccc3)nnc2n1 (stereo not drawn),4,12µM*,?,?,2%,?
O=C(CCCC1=NS(=O)(=O)c2ccccc2N1)N1CCN(c2ccc(Cl)cc2)CC1,-1,?,16µM*,?,3%,10
COc1ccccc1NC(=O)N1CCN(c2ccc(F)cc2)CC1,-13,-28%,-14%,-10%,-2%,?
Cc1ccc2c(c1)c(=O)c1ccccc1n2CCCC(=O)Nc1ccc(C)c(C)c1,nt,23µM*,23µM*,nt,-9%[12.3 µM],nt
C[C@@H]1CCC(=O)N(CC[C@H](Sc2ccc(Br)cc2)c2ccccc2)CC1,?,20µM*,18µM*,-19%,-7%,-71*
O=C(CN1C(=O)CCc2cc(Br)ccc21)Nc1ccc(OC(F)(F)F)cc1,nt,-4%,?,nt,7%,nt
Cc1cc(C(=O)N[C@H](c2ccccc2)[C@@]2(C)C[C@@H]2[C@@H](C)C(=O)Nc2ccc3ccccc3c2)n(C)n1,-11,23µM*,?,?,5%,0
C=C(Nc1ccc(OC)cc1)C(=O)OC,nt,nt,nt,nt,10%,nt
CCn1c(/C=C/c2cccc([N+](=O)[O-])c2)nc2ccccc2c1=O,1,?,?,0%,2%,-24
Cc1nnnn1/C(=C\c1ccccc1)C(=O)OCC(=O)NC(C)(C)C,-4,10µM*,16µM*,16µM*,3%,-5
Cn1c(=O)c2c(ncn2CC(O)CNc2cccc(Cl)c2)n(C)c1=O (stereo not drawn),-16,?,?,?,-3%,16
CN(/N=C/c1cc(Br)cc(Br)c1O)c1ccccc1,8,3%,2%,5%,nt,7
Cc1oc2cc3c(C(=O)N4CCCCC4)c(C)oc3cc2c1C(=O)N1CCCCC1,-12,18µM*,?,?,5%,21
Cc1cccc(NC(=O)c2c(NC(=O)c3cccs3)sc3c2CCC(C)C3)c1 (stereo not drawn),nt,10µM*,23µM*,nt,0%[12.3 µM],nt
O=C(CNCc1ccccc1)NCCCN1CCCC1=O,1,-18%,6%,2%,nt,1
CC(C)NC(=O)C1(C)CSCC(=O)N1C1CCN(Cc2ccccc2)CC1 (stereo not drawn),nt,-8%,4%,nt,nt,-17
CC(C)(C)OC(=O)C[C@H]1C/C=C\C[C@@H](CC(=O)N(CCO)Cc2ccccc2)C(=O)NC[C@@H](c2ccccc2)OC1=O,8,18µM*,?,?,2%,-8
C/C=C/c1ccc2c(c1)O[C@H](CN(C)C(=O)NC1CCCC1)[C@H](C)CN([C@H](C)CO)S2(=O)=O,nt,21µM*,18µM*,nt,nt,-25
CC(=O)Nc1ccc(C(=O)N2CCc3cc4c(cc3C2C)OCCCO4)cc1 (stereo not drawn),2,18µM*,?,-5%,nt,11
